SARS PLpro yeast: SARS-CoV PLP inhibition in yeast. S. cerevisiae expressing SARS-CoV PLpro, growth rescue. Potency, µM (doses to about 32.9 µM), for inactives: at the highest dose activity, positive = growth rescue, actives largely listed as activators. hit rate 0.19% among 330,000. AID 485353; calls by dose curve; also: potency is read from the fitted curve at half-maximal effect; 0% is about no effect; nearly all actives have a fitted effect of over 55% in size
FMDV antiviral: antivirals against foot and mouth disease virus; hit rate 1.2% among 410,000; FMDV antiviral cell-based qHTS; Potency, µM (series often up to 57.9 µM), inactives show at the top dose activity change, negative = inhibition, actives largely listed as inhibitors; calls by dose curve; tested in HEK293T cells; also: read-out not given here; potency is read from the fitted curve at half-maximal effect; % is scaled to controls: 0 for no effect and ±100 for the full control effect; nearly all actives have a fitted effect of over 45% in size
LASV entry inh: Lassa virus entry inhibition | Lassa virus pseudotype entry inhibition, cell reporter | Potency, µM (series often up to 37.9 µM), for inactives: top-dose activity change, negative = inhibition, actives largely listed as inhibitors | hit rate 1.2% among 300,000 | AID 540256; calls by dose curve; tested in HEK293 cells; also: potency is read from the fitted curve at half-maximal effect; % is scaled to controls: 0 for no effect and ±100 for the full control effect; nearly all actives have a fitted effect of over 50% in size
HCV inh: HCV inhibition. Huh7.5.1 HCVcc-Cre infection, luciferase reporter, 44 h. Potency, µM (titrated, usually from 41.8 µM), inactives show top-dose activity change, negative = inhibition, most hits filed as inhibitors. hit rate 3.4% among 340,000. AID 651820; active = well fitted inhibition curve with a large enough effect; inconclusive = small, poorly fitted or top-dose-only effect, or another doubt; inactive = no such curve, though single readings can be large or run the other way; also: potency is read from the fitted curve at half-maximal effect; % is scaled to controls: 0 for no effect and ±100 for the full control effect
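Whole-lifecycle infectious HCVcc-Cre system; cells 1,000/well, compound then virus (~0.5 moi) added 4 h after plating, 44 h culture. Luciferase read 15 sec following 15 min substrate incubation, room temp.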
Marburg entry inh: inhibitors of Marburg virus binding or cell entry | Potency, µM (series often up to 37.8 µM), inactives show at the top dose activity change, negative = inhibition, usual class: inhibitors | Marburg virus pseudotyped entry inhibition, cell reporter | hit rate 1.8% among 300,000; calls by dose curve; tested in HEK293 cells; also: potency is read from the fitted curve at half-maximal effect; % is scaled to controls: 0 for no effect and ±100 for the full control effect
HCMV inh: blocks human cytomegalovirus replication; AID 1259415; hit rate 4.5% among 410,000; HFF cells, HCMV-luciferase reporter, 72 h; stronger effect = lower value; activity change, negative = inhibition, % at 57.5 µM; in the data active = activity change below about -60%; inconclusive = no clear call, values can overlap the other calls; inactive = above about -39%; also: % is scaled to controls: 0 for no effect and ±100 for the full control effect
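Inhibition of viral replication was scored as loss of reporter luminescence in HFFs infected with HCMV-luciferase (MOI 1 PFU/cell) for 72 h; compounds tested at 2 doses, normalized to buffer and Salinomycin controls.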
Active calls of the source: *; [ ] = another dose, or the depositor's remark. Shown are actives, neighbours in structure and some others; about 8% of the full set was active somewhere.

Screening Oc1ccc(-c2cnns2)c(O)c1 returned SARS PLpro yeast -13%, FMDV antiviral -19%, LASV entry inh 11µM*, HCV inh inconclusive, Marburg entry inh inconclusive and HCMV inh inconclusive.
For Cc1ccc(CSc2ncc(Cl)c(C(=O)Nc3nc4ccc(C)cc4s3)n2)cc1 the results were FMDV antiviral -7%, LASV entry inh 11%[46.1 µM], Marburg entry inh -6%[46.1 µM] and HCMV inh 11.
COc1ccc(C)cc1NS(=O)(=O)c1cc(C)ccc1C was read as SARS PLpro yeast 14%, FMDV antiviral 16%, LASV entry inh 4%, HCV inh -4%, Marburg entry inh -1% and HCMV inh -16.
`N#C/C(=C\C1CC=CCC1)c1nc2ccccc2[nH]1` (stereo not given) gave SARS PLpro yeast -20%, FMDV antiviral inconclusive, LASV entry inh inconclusive, HCV inh inconclusive, Marburg entry inh inconclusive and HCMV inh -82*.
Screening Cc1ccc(NC(NC(=O)c2cccnc2)C(Cl)(Cl)Cl)cc1 (stereo not given) returned SARS PLpro yeast -28%, FMDV antiviral inconclusive, LASV entry inh 0%, HCV inh 2%, Marburg entry inh 16µM* and HCMV inh 10.
For CCOc1ccc2nc3cc(N)ccc3c(N)c2c1 the results were FMDV antiviral 3%.
CCc1ccc(/C=N/Nc2ncnc3nc[nH]c23)cc1 was read as SARS PLpro yeast 2%, FMDV antiviral -26%, LASV entry inh 7.9µM*, HCV inh 10%, Marburg entry inh inconclusive and HCMV inh 36.
Screening NC(=O)c1cc(NC(=O)CCCc2nc3ccccc3s2)cc(C(N)=O)c1 returned SARS PLpro yeast -1%, FMDV antiviral -10%, LASV entry inh 1%, HCV inh inconclusive, Marburg entry inh -2%[46.1 µM] and HCMV inh -13.
Screening CCn1c(=N)n(CC(O)c2ccccc2)c2ccccc21 (stereo not given) returned FMDV antiviral -11%, LASV entry inh 2%, HCV inh 15%, Marburg entry inh inconclusive and HCMV inh -16.
`CCc1ccc(-n2nc(C)c3c(C(=O)Nc4cccc(C(F)(F)F)c4)cc(C)nc32)cc1` gave FMDV antiviral inconclusive, LASV entry inh 27%[46.1 µM] and HCMV inh inconclusive.
For Cc1ccc(OCC(=O)Nc2c(C(=O)c3ccc(Cl)cc3)oc3ccccc23)cc1C the results were FMDV antiviral -2%, LASV entry inh 4%[46.1 µM], Marburg entry inh 4%[46.1 µM] and HCMV inh -11.
`O=[N+]([O-])c1cc(-c2nc(-c3ccccc3)no2)ccc1N1CCCCC1` gave FMDV antiviral -15%, LASV entry inh 3%[46.1 µM], Marburg entry inh 4%[46.1 µM] and HCMV inh -88*.
`CCn1cnc2c(Nc3cccc(Cl)c3)nc(N[C@@H]3CCCC[C@@H]3N)nc21` gave LASV entry inh 8.2µM* and Marburg entry inh 12µM*.
Cc1nn2c(COc3ccc(NC(=O)C(C)C)cc3)nnc2c2ccccc12 was read as SARS PLpro yeast -4%, FMDV antiviral 2%, LASV entry inh inconclusive, HCV inh 3%, Marburg entry inh -1% and HCMV inh -31.
CCC1CN(C(=O)N2CCC(C(=O)NCc3ccccc3OC)CC2)c2ccccc2O1 (stereo not given) was read as SARS PLpro yeast -3%, FMDV antiviral -15%, HCV inh 16µM* and HCMV inh -12.
Screening COC(=O)c1c(NC(=O)CN2CCC3(O)CCCCC3C2c2cc(OC)ccc2OC)sc(C)c1C (stereo not given) returned SARS PLpro yeast -36%, FMDV antiviral inconclusive, LASV entry inh 7.9µM*, HCV inh inconclusive, Marburg entry inh 15µM* and HCMV inh -29.
CC1CC(Nc2ccccc2)c2ccccc2N1C(=O)c1ccncc1 (stereo not given) was read as SARS PLpro yeast -1%, FMDV antiviral -3%, LASV entry inh -24%, HCV inh 4%, Marburg entry inh 10µM* and HCMV inh -9.
COc1ccc(-c2cc(C(=O)OCC(=O)N(C)C3CCS(=O)(=O)C3)c3ccccc3n2)cc1OC (stereo not given) was read as SARS PLpro yeast 0%, FMDV antiviral -15%, LASV entry inh inconclusive, HCV inh 3.2µM*, Marburg entry inh inconclusive and HCMV inh -23.
